Test results as given in PubChem BioAssay (NCI).
This is part of a sample that, as a whole, favours compounds with a hit. Of some 83,000 tested, about 20% had one in any assay.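 Results are percent growth after 48 hours of single-concentration exposure. 100 means growth as in untreated cells, lower positive values show inhibition; negative values down to -100 show cell death.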 Unmarked numbers belong to inactive results. Calls of active or inactive are those of the source.

What follows are compounds tested on SNB-19 CNS (assay: NCI-60 one-dose screen, 48 h (100 = growth as untreated, 0 = no growth, -100 = all killed)). Settings: 10 µM unless noted.
Experimental: Growth inhibition of the SNB-19 human tumor cell line is measured as a screen for anti-cancer activity. Cells are grown in 96 well plates and exposed to the test compound for 48 hours. Compounds are tested at a single concentration, which is 10^-5 M for most compounds. The reported endpoint is percent growth (GI% or GIPRCNT), where numbers from 0 - 100% represent growth inhibition, and numbers from -100% - 0 represent cell death. For example, a value of 40 represents 60% growth inhibition. A value of 0 means no net growth occurred over the course of the experiment. A value of -40 indicates 40% of cells at the beginning of the experiment died by the end of the experiment. A value of -100 means all cells are dead at the end of the experiment.
NCI-60 Human Tumor Cell Lines Screen was performed using the standard one-dose NCI protocol, which is described in more detail at https://dtp.cancer.gov/discovery_development/nci-60/default.htm.
Compounds with GIPRCNT values below 10 were considered active. Activity score was based on GIPRCNT using the following formula: […]
Score is 0 for GIPRCNT values of 100 or above, 50 for GIPRCNT values of 0, and 100 for GIPRCNT values of -100.

Compound	growth
O=C1OCC2=C1C(c1ccccc1)c1cc3c(cc1N2CCO)OCO3 (stereo not given)	36%
COc1cc(C2CC(c3ccc(Cl)cc3)=NN2C=O)ccc1Oc1ccnc2cc(Cl)ccc12 (stereo not given)	72.6%
CC(C)(C)c1cc(C[P+](c2ccccc2)(c2ccccc2)c2ccccc2)cc(C(C)(C)C)c1O	24.5%
CCCCCCCC/C=C/CCCCCCCC1=NC(C)(C)CN1c1ccccc1	87.8%
c1ccc(CCn2cccc2)nc1	105%
COc1cc(/C=C/c2cc(/C=C/c3ccc(O)c(OC)c3)n(C(=O)Nc3ccc(F)c(Cl)c3)n2)ccc1O	4.42% (active)
COc1cc(OC)cc(-c2ccc(-c3ccc(C(=N)N)s3)s2)c1	-82.9% (active)
O=S1(=O)NCCCN1CCNc1nccc(-c2c(-c3cccc(O)c3)nc3sccn23)n1	119%
O=C(N/N=C\c1cc(Br)ccc1O)c1ccncc1	53.7%
C=CCOC(=O)C1=C(C)NC2=C(C(=O)CC(C)(C)C2)C1c1ccc(OC)cc1 (stereo not given)	92.2%
O=C(Nc1cccc(Cl)c1)Nc1ccccc1Cl	102%
C=C1C(=O)O[C@H]2[C@H]1CC/C(COC(=O)NCc1ccc(Cn3c(=O)sn(CCCl)c3=O)cc1)=C\CC[C@@]1(C)O[C@@H]21	99%
CCN1C(=O)N(CC)C2C1NN=c1s/c(=C\c3ccc(Br)cc3)c(=O)n12 (stereo not given)	21.4%
O=S(=O)(Nc1ccc2ccccc2c1)N1CCCCC1	90.2%
CC1CCCN(CCCCOc2ccc(-c3ccc(C#N)cc3)cc2)C1 (stereo not given)	95.3%
Clc1ccc(Cl)c(N=Cc2ccc3c(c2)OCO3)c1	107%
Cc1ccc(C)c2c1SC1=NNC(Oc3ccc(Cl)cc3)=C(C#N)C(=N)N12	110%
Fc1ccc(-c2cnc3nonc3n2)c(F)c1	92.5%
Cc1ccc(OC2=C(C#N)C(=N)N3C(=NN2)Sc2c(C)ccc(C)c23)cc1	118%
O=C1C(Cl)=C(Nc2cccc3ccccc23)C(=O)c2ccccc21	92.6%

Compound	growth
C=CC(=O)N1CN(C(=O)C=C)CN(C(=O)C=C)C1	107%
CCn1c(Cc2ccccc2Nc2c(Cl)cccc2Cl)nnc1SCC(=O)Nc1cccc(OC)c1	79.4%
Nc1c(C(=O)Nc2ccccc2)sc2nc3c(cc12)C(=O)CCC3	36.1%
O=C1/C(=C/c2cc(F)cc(F)c2)Cc2cc(F)cc(F)c21	86.8%
N#Cc1ccc(-c2ccc(-c3cccs3)o2)cc1F	110%
C[C@@H]1CC2C3CCC4=CC(=O)C=C[C@]4(C)[C@@]3(Cl)[C@@H](O)C[C@]2(C)[C@@]1(OC(=O)c1ccco1)C(=O)CCl (stereo not given in full)	86%
O=C(N/N=C/c1ccc([N+](=O)[O-])o1)c1ccc(O)cc1	54%
CC(C)N(C(=S)SSC(=S)N(C(C)C)C(C)C)C(C)C	109%
CC(C)(C)OC(=O)N1CCCN(CCNc2nccc(-c3c(-c4cccc(O)c4)nc4sccn34)n2)S1(=O)=O	126%
O=C(Nc1ccccc1)c1cc2ccccc2s1	99.7%
Oc1ccc(-c2nnc3c4[nH]ccc4ncn23)cc1	98.9%
O=C1CCCN1C(O)CCN(Cc1ccccc1)Cc1ccc(Cl)cc1 (stereo not given)	104%
Cc1cc(Nc2c3ccccc3nc3ccccc23)ccc1NS(C)(=O)=O	58%
COc1ccccc1/C=C/C(=O)CCC(=O)O	114%
COc1cc(OC)c2sc(-c3ccc(-n4cncc4-c4ccc(OC)c(N)c4)cc3)nc2c1	80.1%
COc1cc(Nc2ncccc2/C=C/C(=O)c2cc(OC)c(OC)c(OC)c2)cc(OC)c1OC	80.2%
CNCCCn1c2c(c3ccc(Cl)cc3c1=O)C(=O)c1cc(OC)cnc1-2	28.3%
O=[N+]([O-])c1ccc(Sc2nc(Cl)nc(NC3CCCC3)n2)cc1	-95.5% [100 µM] (active)
COC(=O)OC1C(O[C@H]2C[C@H]3[C@@H]4CC=C5C[C@@H](O)CC[C@]5(C)[C@H]4CC[C@]3(C)[C@H]2[C@H](C)C(=O)CCC(C)C)OCC(O)C1OC1OCC(O)C(O)C1OC(=O)c1ccc(OC)cc1 (stereo not given in full)	8.46% (active)
c1cc2c(cc1-c1cnc3nonc3n1)OCO2	92.6%
